Our source for the Tm shift relative to glycine control values is PubChem BioAssay AID1259313 (Sanford-Burnham Center for Chemical Genomics, 2017).

Structures are written as SMILES. In all, about 340,000 compounds went through this assay and about 8,500 (2.5%) were called active. The sample holds actives, similar compounds and a random draw of the others, so the mix is not that of the screen. A number with no mark means an inactive call.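 How the source made its calls: active means melting temperature shift of at least 10% of the positive control shift, at one fixed dose; inactive means the rest.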

The experiment relates to Glutamate receptor ionotropic, NMDA 3A (GRIN3A) ligand-binding domain. Put plainly: NR3A LBD thermal stabilization by compounds – biophysical, differential scanning fluorimetry, uHTS, primary screen (AID 1259313). The note with it: at 25 µM, hits give high values, 0% = protein alone, 100% = glycine-bound protein. (DSF heats the sample and reads unfolding from a dye or from intrinsic fluorescence.)
As for `CCCCNC(=O)c1ccccc1NC(=O)c1ccccc1N(C)S(C)(=O)=O`, the Tm shift relative to glycine control is 0.62%. Consider `COc1ccccc1Cn1c(C)nnc1-c1cnn(C)c1N`, for which the Tm shift relative to glycine control is 1%. Under `CCC(C)(C)NC(=O)/C=C/c1cc(OC)c(OC)c(S(=O)(=O)N2CCc3ccccc32)c1` stands 0.08%. Under `Cc1ccc(C)c(NC(=S)NNC(=O)c2csc(C)c2)c1` stands 1.94%; under `CCC(C)NC(=O)C1c2ccccc2C(=O)N1Cc1ccccc1` (stereo not given), 0.89%. As for `CCc1cc(=O)oc2cc(C)cc(OCC(=O)N3CCC[C@@H]3C(=O)O)c12`, the Tm shift relative to glycine control was -2.37%.

Consider `O=C(NNC(=O)c1ccccc1O)c1ccccc1O`, for which the Tm shift relative to glycine control was 2.79%. Next, `CC(=O)c1cccc(NC(=S)N2CCCC2)c1`: 2.43%; `O=C1OCCN1C(=O)[C@H]1[C@H](c2ccc(F)cc2)C(c2ccccc2)=NN1c1ccc(Br)cc1`: 16% (active). Under `CCOC(=O)CN(C(=O)COc1nc(C)cc(C)c1C#N)c1ccc(Cl)cc1` stands 0.21%. Under `CC(=O)c1c(C)[nH]c(C(=O)OCC(=O)Nc2c(C)n(C)n(-c3ccccc3)c2=O)c1C` stands 0.41%; under `CCC(C(=O)OCC(=O)Nc1ccccc1-c1ccccc1)c1ccccc1` (stereo not given), -2.7%; under `CC1CN(S(=O)(=O)c2ccc(C(=O)Nc3sccc3C(N)=O)cc2)CC(C)O1` (stereo not given), -4.29%. For the molecule `Cc1cc(Cl)c(S(=O)(=O)NCCC(=O)O)cc1OCC(N)=O`, the Tm shift relative to glycine control was -2.09%. As to `C=CCOc1ccc(/C=C2\SC(=S)N(CCC(=O)O)C2=O)cc1`, the Tm shift relative to glycine control was 1.33%. Take `O=C(COc1ccc([N+](=O)[O-])cc1Cl)Nn1cnnc1`: the Tm shift relative to glycine control is 1.68%.

In the case of `CCC(=O)N1CCN=C1SCc1ccc(F)cc1`, the Tm shift relative to glycine control is 1.29%. As to `CC(C(=O)NC1CCS(=O)(=O)C1)N1C(=O)/C(=C/c2ccc(Cl)cc2)SC1=S` (stereo not given), the Tm shift relative to glycine control was -5.79%. As for `CCCn1c(C)cc(-c2csc(NC(=O)CCc3nc4ccccc4c(=O)[nH]3)n2)c1C`, the Tm shift relative to glycine control was -0.45%. Next, `O=C(NCCc1ccccc1Cl)C1CCC(=O)N(CCCc2ccccc2)C1` (stereo not given): 3.05%. Next, `CCOc1ccc(N=C2SC(C(=O)O)CC(=O)N2C)cc1` (stereo not given): 1.77%; `CCC(Oc1ccccc1C)C(=O)Nc1ccc(S(=O)(=O)Nc2cc(C)on2)cc1` (stereo not given): 3.83%; `CCOc1ccc(NC(=O)CCNC(=O)c2ccc(Br)cc2)cc1`: -4.23%. For the molecule `COc1ccc(-c2ccc(Nc3ccc(S(=O)(=O)N4CCCC4)cc3)nn2)cc1OC`, the Tm shift relative to glycine control was 18.4% (active). With `COc1ccc(CN(C)Cc2nc3cc(OC)c(OC)cc3c(=O)[nH]2)c(OC)c1`, the Tm shift relative to glycine control is -1.12%. Take `O=C(Cc1ccc(S(=O)(=O)N2CCCC2)s1)NC1CCCCCC1`: the Tm shift relative to glycine control was -3.8%. Under `Cc1ccoc1C(=O)Nc1cccc(Oc2ccccc2)c1` stands -3.01%; under `CC(NC(=O)Nc1ccccc1)c1ccccc1` (stereo not given), -5.71%. In the case of `COc1ccc(C(=O)Nc2cccc(NC(=O)c3ccc(OC)cc3OC)n2)c(OC)c1`, the Tm shift relative to glycine control is 3.62%.

With `Cc1ccc(Nc2nc(-c3ccc(O)cc3O)cs2)nc1`, the Tm shift relative to glycine control was 27.4% (active).

For `CC1CCCN(C(=O)c2cc(-c3ccco3)nc3ccccc23)C1` (stereo not given), the Tm shift relative to glycine control was 1.06%.

On to `CCOC(=O)c1ccccc1NC(=O)CSc1nc2ccccc2c(=O)[nH]1`, for which the Tm shift relative to glycine control is -1.86%. As for `O=C(COC(=O)c1ccc(Cl)nc1)NCc1ccc2c(c1)OCO2`, the Tm shift relative to glycine control is -1.93%. Under `O=C(CN1CCOc2ccccc21)N1CCC(Cc2ccccc2)CC1` stands -1.44%; under `CCOC(=O)c1cccc(NC(=O)C2CCCN(S(=O)(=O)c3cnc[nH]3)C2)c1` (stereo not given), -1.2%. With `CC(=O)Nc1ccc(Nc2nc3c(S(=O)(=O)c4ccc(C)c(C)c4)nnn3c3ccccc23)cc1`, the Tm shift relative to glycine control is 14.7% (active). In the case of `Cc1c(/C=N\NC(=O)c2cc3ccccc3o2)c2ccccc2n1C`, the Tm shift relative to glycine control was 2.79%. In the case of `O=C(NNC(=O)c1ccc(-n2cncn2)c([N+](=O)[O-])c1)c1ccccc1`, the Tm shift relative to glycine control was 3.86%. Take `N#CCCN(CCC#N)c1nnc(-c2ccccc2)s1`: the Tm shift relative to glycine control was 2.17%. On to `COc1ccc(C(C(=O)NCC2CCCO2)N(C(=O)Cn2nnc3ccccc32)c2ccc(NC(C)=O)cc2)cc1OC` (stereo not given), for which the Tm shift relative to glycine control was 1.93%.

On to `CSc1cccc(NC(=S)N(C(C)C)C(C)c2ccccn2)c1` (stereo not given), for which the Tm shift relative to glycine control is 13.8% (active).

With `COc1cc(Br)c(-c2sc(Nc3ccccc3)n[n+]2-c2ccccc2)cc1OC`, the Tm shift relative to glycine control is -12%. With `COCCNC(=O)Cn1cc2c(n1)CCCCC2`, the Tm shift relative to glycine control is -0.96%. Under `Cc1ccc(NC(=O)c2cnc(SCC(=O)NCC3CCCO3)n(C)c2=O)cc1` (stereo not given) stands -0.94%; under `COc1cc(/C=C/C(=O)OCC(=O)NC2CC2)cc(OC)c1OC`, 3.83%. Under `COc1ccc(CC(=O)Nc2c(C(N)=O)oc3ccccc23)cc1` stands 16.1% (active).

For `CCCCNS(=O)(=O)c1ccc2nc(SCC(=O)Nc3cc(C)cc(C)c3)[nH]c2c1`, the Tm shift relative to glycine control is 23.7% (active).

With `Cc1ccc(C)c(NC(=O)COC(=O)Cn2c(C)csc2=O)c1`, the Tm shift relative to glycine control was 3.33%. Under `O=C(NNC(=O)c1ccco1)Nc1ccccc1` stands 1.84%; under `O=C(Nc1cccc(F)c1)c1cc(-c2ccco2)nc2ccccc12`, 11.7% (active).

On to `COc1cccc(CN(C)CC(O)COC(c2ccccc2)c2ccccc2C)c1` (stereo not given), for which the Tm shift relative to glycine control is -2.39%.

Take `Cc1ccc(NC(=O)Cn2cnc3c(OCc4ccccc4)ncnc32)cc1C`: the Tm shift relative to glycine control is -1.41%.

For `Cc1ccc(CNC(=O)Cn2cnc3c(NCc4ccccc4)ncnc32)o1`, the Tm shift relative to glycine control is 3%. Under `O=S(=O)(c1cccc(Cn2nnc(-c3ccc(F)cc3)n2)c1)N1CCOCC1` stands 0.18%; under `Cc1ccc(S(=O)(=O)NCC(=O)Nc2ccc3c(c2)OCCO3)cc1`, 0.9%. Under `O=C(CSCc1ccc([N+](=O)[O-])cc1)NCCSCc1ccccc1` stands 1.53%; under `CCCNC(=O)c1ccccc1NC(=O)CSCc1ccc(OC)cc1`, 12.7% (active); under `CC(=O)Nc1ccc(S(=O)(=O)NC2(C(F)(F)F)C(=O)NC(C)=C2C#N)cc1` (stereo not given), -1.26%. Under `COc1ccccc1C1C(C#N)=C(N)Oc2c1c(-c1ccccc1)nn2-c1ccccc1` (stereo not given) stands 22.2% (active); under `CCn1c(SCCC(C)C)nnc1-c1c[nH]c2ccccc12`, -26.6%; under `CCOC(=O)C1CCN(C(=O)c2cccc(S(=O)(=O)N(CC)c3ccccc3)c2)CC1`, 0.33%.

With `Cc1ccc(-n2nc3c(=O)n(C(C)C(=O)NCc4ccc5c(c4)OCO5)nc(C)c3c2C)cc1` (stereo not given), the Tm shift relative to glycine control was 0%. As to `COc1ccc(C(CNC(=O)c2cccc(S(=O)(=O)Nc3ccccc3Cl)c2)N2CCOCC2)cc1` (stereo not given), the Tm shift relative to glycine control was 15.6% (active).

Take `COC(=O)COc1ccc2c(=O)c(Oc3ccccc3Br)coc2c1`: the Tm shift relative to glycine control was 17.5% (active). For the molecule `O=[N+]([O-])c1ccccc1S(=O)(=O)Nc1cccc2cccnc12`, the Tm shift relative to glycine control is -0.26%.

With `CC(=O)N(CN1C(=O)C2C3C=CC(C3)C2C1=O)c1cccc(Cl)c1` (stereo not given), the Tm shift relative to glycine control was -2.44%. For `CCC(=O)N(C)C(c1ccccc1Cl)c1nnnn1-c1c(C)cccc1C` (stereo not given), the Tm shift relative to glycine control is 38.2% (active). Turning to `COCc1c(C(=O)N/N=C\c2cccnc2)nnn1-c1nonc1N`, the Tm shift relative to glycine control is -1.82%. On to `CCN(CC)CCCNC(=O)c1cn(C)c2ccc(S(=O)(=O)N(C)C3CCCCC3)cc2c1=O`, for which the Tm shift relative to glycine control is -1.61%. Under `CCCCCc1nnc(NC(=O)c2ccc(=O)n(C)n2)s1` stands -0.62%; under `Cc1cc(NC(=O)CN2C(=O)NC(CCc3ccccc3)C2=O)no1` (stereo not given), 0%; under `O=C(COC(=O)c1cc(=O)[nH]c2ccccc12)Nc1nc(-c2cccc(Br)c2)cs1`, 10.6% (active).

As to `O=C(Nn1cc(C(=O)N2CCN(c3ccccc3F)CC2)c2ccccc2c1=O)c1cnccn1`, the Tm shift relative to glycine control was -1.41%. On to `Cc1ccc(-n2nc3cc(C)c(NC(=O)c4cccnc4)cc3n2)cc1`, for which the Tm shift relative to glycine control was -2.09%. As for `COc1ccc(Nc2cc(=O)oc3ccccc23)cc1`, the Tm shift relative to glycine control was 13.9% (active). Next, `COc1cc2c(cc1OC)C(c1ccccc1Br)NC(=O)C2` (stereo not given): -0.95%; `COc1ccc(Br)c2c1C(=O)CC2`: 2.15%; `CNC(=O)C1CCN(S(=O)(=O)c2c(C)noc2/C=C/c2cccc(C)c2)CC1`: 1.97%.

For `NS(=O)(=O)c1ccc(N=Nc2c(O)[nH]c3ccc(Br)cc23)cc1`, the Tm shift relative to glycine control was 23.4% (active).

For the molecule `CCn1c(SCC(=O)NC2CC2)nnc1-c1ccccc1OC`, the Tm shift relative to glycine control is -19.3%. For the molecule `C=CCOc1c(CNn2cn[nH]c2=S)cccc1OC`, the Tm shift relative to glycine control is 1.48%. Next, `C#CCNC(=O)C1=C[C@@H](c2ccccc2)[C@H](CCCO)[C@@H](OCC)O1`: -1.23%. Next, `CC(C(=O)Nc1ccc(S(=O)(=O)N2CCCC2)cc1)N(C)Cc1ccc(F)cc1` (stereo not given): -1.56%; `O=C(O)c1cccc(S(=O)(=O)N2CC=C(c3ccccc3)CC2)c1`: 1.73%; `O=C1c2cccc3cccc(c23)C(=O)N1c1cccc(O)c1`: 3.66%. Under `Cc1cc(=O)cc(C)[nH]1` stands 13% (active); under `COc1ccc(CCNC(=O)CN2C(=O)CCSc3ccccc32)c(OC)c1`, -7.1%; under `O=C(COC(=O)c1cc(=O)[nH]c2ccccc12)NCc1cccc(Cl)c1`, -0.85%. As to `Cc1onc(-c2ccccc2Cl)c1C(=O)OCC(=O)c1ccccc1`, the Tm shift relative to glycine control was -1.07%. Regarding `Cc1ccccc1-n1nnc2c(=O)oc3ccccc3c21`, the Tm shift relative to glycine control was 1.45%.
